12-LOX inh: inhibitors of human 12S-lipoxygenase ALOX12; P18054; purified 12hLO, xylenol orange hydroperoxide absorbance; Potency, µM (highest dose often 108 µM), for inactives: at the top dose activity change, negative = inhibition, most hits filed as inhibitors; hit rate 1.1% among 580,000; AID 1671190; note: % is set by controls: 0 for no effect and ±100 for the full control effect
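Purified human 12hLO at 150 nM in 25 mM Hepes, 0.01% Triton X-100, pH 7.0, preincubated 15 min at room temperature with compound. Reaction started with 40 uM arachidonic acid, 30 min at room temperature. Hydroperoxide measured by Fe-xylenol orange, 573/405 nm absorbance ratio.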
G9a inh: G9a (human) methyltransferase inhibition. G9a H3K9 monomethylation, AlphaScreen, 2 h. Potency, µM (highest dose often 102 µM), for inactives: at the top dose activity, negative = inhibition, usual class: inhibitors. hit rate 8.8% among 350,000; note: % is set by controls: 0 for no effect and ±100 for the full control effect; nearly all actives have a fitted effect of over 75% in size
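Methyltransferase reactions run at room temperature for 2 h (20 nM enzyme, 500 nM biotin-H3K9 peptide, 20 uM SAM) after a 15 min compound preincubation; product detected by AlphaScreen beads and anti-H3K9me1 antibody.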
JMJD2A Tudor inh: JMJD2A Tudor domain (human) inhibition; hit rate 4.4% among 390,000; O75164; AlphaScreen JMJD2A-Tudor / H3K4me3 peptide binding; Potency, µM (highest dose often 114 µM), for inactives: top-dose activity change, negative = inhibition, most hits filed as inhibitors; note: % is set by controls: 0 for no effect and ±100 for the full control effect; nearly all actives have a fitted effect of over 50% in size
Sfp inh: inhibitors of Bacillus subtilis Sfp phosphopantetheinyl transferase; Q9F4F7; Biochemical Sfp PPTase activity, qHTS; Potency, µM, inactives show largest response in the series, negative = inhibition, hits mostly inhibitors; hit rate 3.5% among 310,000;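 note: the enzyme is Sfp with the accession as filed and its product quenches rhodamine fluorescence; 0% = enzyme reaction without inhibitor and -100% = no enzyme wells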
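Buffer: 50 mM Hepes-Na pH 7.6, 10 mM MgCl2, 0.01% Nonidet P-40, 0.01% BSA. Enzyme 15 nM, pre-exposed to compound 15 min; substrates then added and fluorescence change tracked over 30 min.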
HP1b chromo inh: blocks HP1-beta chromodomain binding to methylated histone tails | AlphaScreen HP1-beta / biotin-H3K9me3 peptide binding | Potency, µM (top dose mostly 114 µM), for inactives: at the top dose activity change, negative = inhibition, usual class: inhibitors | hit rate 0.56% among 390,000; note: nearly all actives have a fitted effect of over 70% in size
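AlphaScreen: HP1-beta (50 nM) preformed 30 min with biotin-H3(1-18)K9me3 peptide (50 nM) in PBS pH 7.4, 0.01% Tween-20. Compound added for 30 min at RT, then streptavidin donor/nickel chelate acceptor beads (10 ug/mL) for 30 min.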
BAZ2B block: inhibitors of human BAZ2B bromodomain; AID 504333; hit rate 4.4% among 360,000; AlphaScreen BAZ2B-H3K14Ac peptide displacement; Potency, µM (top dose mostly 114 µM), inactives show top-dose activity change, negative = inhibition, actives largely listed as inhibitors; Q9UIF8; note: % is set by controls: 0 for no effect and ±100 for the full control effect; nearly all actives have a fitted effect of over 60% in size
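AlphaScreen displacement of biotin-H3(5-23)K14Ac peptide (50 nM final) from BAZ2B (50 nM final) in PBS pH 7.4, 0.01% Tween-20; complex preformed 30 min RT, then compounds (top 110 uM) 30 min RT, beads 20 min dark.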
Starred values were filed as active, the others as inactive; ? = inconclusive; . = not tested or not shown; [ ] = another dose, or the depositor's remark. Only some compounds are listed: those with a hit (about 8.7% of all), similar ones and a draw of the others. Calls come from the whole dose curve; as a rule, active = well fitted curve in the direction sought with a large enough effect; inconclusive = small, poorly fitted or top-dose-only effect, or another doubt; inactive = no such curve, though single readings can be large; an effect the other way counts as inactive or inconclusive. Potency is the fitted concentration of half-maximal effect.

SMILES	12-LOX inh	G9a inh	JMJD2A Tudor inh	Sfp inh	HP1b chromo inh	BAZ2B block
Cn1cnnc1SCC(=O)N1N=C2/C(=C/c3ccco3)CCCC2C1c1ccco1 (centres undefined)	4.3%	.	-24.0%	11.0%	8.5%	56.2µM*
c1ccc2c(c1)C(=Nn1c3ccccc3c3ccccc31)c1ccccc1-2	11.7%	.	.	.	.	.
O=C(NC[C@H]1OC[C@@H](N(Cc2ccccc2F)Cc2ccccc2F)[C@@H]1O)c1ccccc1	5.1%	.	.	.	.	.
Cc1ccc(-c2n[nH]c(=S)n2/N=C/c2cccn2C)cc1	25.1µM*	1.12µM*	22.4µM*	0.4%	-30.4%	-34.6%
COc1ccc2cnnc(SCC(=O)Nc3ccccc3)c2c1OC	-4.3%	3.4%[59 µM]	-10.8%	-0.7%	30.5%	6.9%
CCN1CCN(C(=O)CC2CCCN(c3cnn(CCOC)c(=O)c3)C2)CC1 (centres undefined)	38.7%	.	.	.	.	.
CC(C)CCNC(=O)Cc1cccs1	47.7%	.	.	.	.	.
COc1ccc(-c2ccc(SCC(=O)c3ccccc3)nn2)cc1OC	-1.7%	50.1µM*	-20.5%	-4.3%	17.5%	-17.5%
CCCN(CC1CCOC1)S(=O)(=O)c1ccccc1 (centres undefined)	15.0%	.	.	.	.	.
CC(NC(=O)/C(C#N)=C/c1ccc(N2CCOCC2)cc1)c1ccccc1 (centres undefined)	-12.9%	29.5%	14.7%	5.5%	36.9%	28.7%
Cc1ccc(-c2csc(=Nc3ccccc3)n2Cc2ccc3c(c2)OCO3)cc1	?	11.2µM*	56.2µM*	.	?	8.91µM*
CC(C)C[C@@H](CNCC(=O)[C@H](CC(C)C)NC(=O)c1[nH]cnc1C(=O)N[C@@H](C)CN)NC(=O)c1nc[nH]c1C(=O)N[C@@H](CC(=O)O)C(=O)O	6.1%	.	50.1µM*	.	60.5%	.
Cc1cc(C)c2sc(N(CCCN(C)C)C(=O)CN3C(=O)c4ccccc4C3=O)nc2c1	60.3%	50.1µM*	-14.0%[11.4 µM]	-12.9%	63.3%	?
CC(=O)c1ccc(NC(=O)C2=CC(c3ccc(C)cc3)=NS(=O)(=O)N2C)cc1	-9.1%	14.1µM*	?	.	-13.3%	?
Cc1ccc(CNc2oc(-c3cccs3)nc2C#N)cc1	?	50.1µM*	-35.0%	3.1%	?	?
COc1ccc(/C=N/Nc2nc3ccccc3[nH]2)cc1OC	-20.2%	-9.5%[59 µM]	-23.2%	22.4µM*	5.6%	-38.9%
Cc1cc(C)c(C(=O)Cn2cnc3cc([N+](=O)[O-])ccc3c2=O)cc1C	16.9%	?	-30.1%	11.8%	3.2%	-16.8%
COc1ccccc1C(=O)N1CCC(O)(c2ccccc2)[C@H](N(C)C)C1 (some centres undefined)	9.9%	.	.	.	.	.
CC1Cc2ccccc2N1S(=O)(=O)c1ccccc1F (centres undefined)	-7.6%	.	.	.	.	.
Cc1oc(C)c2c(=O)ccc3c(c12)OC(N)=C(C#N)C3c1ccccc1Cl (centres undefined)	?	28.2µM*	-2.7%[11.4 µM]	50.1µM*	-28.3%	?
COc1ccc(CN2CCNC(=O)C2CC(=O)NC2CCCC2)c(C)c1C (centres undefined)	-7.8%	44.7µM*	20µM*	-4.5%	11.8%	?
O=C(CN1C(=O)C2CC=CCC2C1=O)N1CCN(S(=O)(=O)c2ccccc2)CC1 (centres undefined)	-4.1%	.	2.6%	.	32.8%	.
O=C(Nc1nc(=O)c2ccccc2s1)c1ccccc1	?	?	-33.7%	50.1µM*	17.5%	-7.3%
CC(C)CCN1CCC2(Cc3ccccc3CNC2=O)C1 (centres undefined)	8.8%[12.5 µM]	.	.	.	.	.
Nc1ccccc1N=c1ssnc1Cl	?	1.26µM*	?	1.58µM*	-13.2%	50.1µM*
SMILES	12-LOX inh	G9a inh	JMJD2A Tudor inh	Sfp inh	HP1b chromo inh	BAZ2B block
Cc1cc(NC(=O)c2cccnc2)cc(-c2nc3cc(C(C)C)ccc3o2)c1O	18.0%	.	.	.	.	.
CC1(C)OC(c2ccccc2)=C/C(=C/C=C2C(=O)c3ccccc3C2=O)O1	-3.7%	2.51µM*	3.16µM*	-5.8%	?	1.41µM*
C#CCOCCOCCOCCNc1nc(N2CCN(C(=O)CCCCCCCCCCNC(=O)[C@H](CCCCN)n3cc(C)nn3)CC2)nc(N2CCN(C(=O)CCCCCCCCCCNC(=O)[C@@H]([C@H](C)O)n3cc(C)nn3)CC2)n1	.	-3.5%[2.33 µM]	56.2µM*	.	-21.8%	-36.9%
CCn1c2ccccc2c2nnc(SCC(=O)NC3CCS(=O)(=O)C3)nc21 (centres undefined)	-14.1%	39.8µM*	-13.9%	-4.8%	23.8%	-30.6%
Cc1ccc(N/N=C2\CCS(=O)(=O)c3sccc32)cc1	?	8.91µM*	?	-45.2%	12.9%	?
Cn1cc(CN[C@H]2[C@H](O)[C@H](O)C[C@@H]2c2ccccc2)c2ccccc21	16.3%[176 µM]	.	.	.	.	.
Cc1ccncc1C(=O)N1CC(c2nnc(-c3ccncc3)o2)C2(CCOCC2)C1 (centres undefined)	4.6%	.	.	.	.	.
O=C(Nc1nc(-c2ccccc2)cs1)Nc1ccc(F)cc1F	-1.4%	1.6%	-15.8%	-3.4%	-15.0%	-19.3%
COc1ccc(-c2cc(-c3nc(-c4ccccc4)no3)[nH]n2)c(OC)c1	2.7%	.	.	.	.	.
Cc1cccc(C(=O)N2CCCCCC2)c1	21.3%	18.0%	1.3%	10.8%	9.9%	8.1%
CC(=O)NC1CCCN(O)C(=O)/C=C(\C)CCOC(=O)C(NC(C)=O)CCCN(O)C(=O)/C=C(\C)CCOC(=O)C(NC(C)=O)CCCN(O)C(=O)/C=C(\C)CCOC1=O (centres undefined)	.	-107.1%[59 µM]	0.7%	56.2µM*	77.8%	-22.3%
COCCn1c(SC(C)C(=O)c2cc(C)ccc2C)nnc1-c1ccc(Cl)cc1 (centres undefined)	-20.2%	.	.	.	.	.
N=C(N)SCc1ncccc1O	-14.3%	17.8µM*	?	-22.8%	-1.8%	?
O=C(c1ccccc1)N1CCCC(C(=O)N2CCN(c3ccccc3)CC2)C1 (centres undefined)	148.5%	?	50.1µM*	21.3%	-3.3%	-2.8%
O=C(CSc1n[nH]c(-c2ccccn2)n1)Nc1ccccc1	1.7%	.	3.98µM*	-19.4%	46.8%	?
CCOc1ccc(C2C(C(=O)c3ccco3)=C(O)C(=O)N2CCCn2ccnc2)cc1OC (centres undefined)	-19.7%	.	-25.5%	-6.3%	19.2%	50.1µM*
COc1ccc(-c2ccc3nnc(CNC(=O)c4ccccc4F)n3n2)cc1	16.6%	.	.	.	.	.
CCc1cccc2sc(N(CCCN3CCOCC3)C(=O)CS(=O)(=O)c3ccccc3)nc12	-11.0%	6.1%	?	.	16.9%	4.6%
O=c1[nH]c(-[n+]2ccccc2)c(/C=N/NC([S-])=Nc2ccccc2)s1	11.1%	22.4µM*	-27.8%	?	-6.3%	-37.8%
O=C(CCSc1nc(-c2ccc3c(c2)OCO3)cc(C(F)(F)F)n1)NCc1ccccc1	0.0%	-5.6%[59 µM]	-4.7%	3.9%	23.0%	6.5%
O=[N+]([O-])c1cc(Br)c2c(c1)CCN2	-28.4%	.	.	.	.	.
Cc1cccc(CNc2ncnc3ccc(-c4ccccc4C#N)cc23)c1	-50.2%	.	.	15.3%	.	.
CCOc1ccc(-n2ccnc(SCC(=O)Nc3ccc(OC)cc3OC)c2=O)cc1	1.7%	35.5µM*	?	.	-14.5%	?
O=C(Nc1ccc(CN2CCOCC2)cc1)c1ccccc1F	0.0%	3.9%[59 µM]	-4.5%	7.6%	23.4%	-2.7%

Screens from PubChem BioAssay.
